Our source for the Percent Effect values is ChEMBL document CHEMBL3988442, “University of Dundee, Small-Polar-MMV Screening Library” (2021).

SMILES strings stand for the structures. For some assays here: Potency and affinity values are given separately.

Common to all, as to design: scale not given: direction of the effect not stated beside the values
Assay [1] has as its target Protein translocase subunit SecA (Escherichia coli (strain K12)) (UniProt P10408). As to the kind of experiment: Assay to Identify E. coli SecA ATPase Inhibitors. The settings on record: 30 µM. In kind it is functional.
The target of assay [2] is T1, Ubiquitin-activating enzyme e1, putative (Leishmania donovani (strain BPK282A1)) (UniProt E9BSI1).
T1 sequence (whole entry): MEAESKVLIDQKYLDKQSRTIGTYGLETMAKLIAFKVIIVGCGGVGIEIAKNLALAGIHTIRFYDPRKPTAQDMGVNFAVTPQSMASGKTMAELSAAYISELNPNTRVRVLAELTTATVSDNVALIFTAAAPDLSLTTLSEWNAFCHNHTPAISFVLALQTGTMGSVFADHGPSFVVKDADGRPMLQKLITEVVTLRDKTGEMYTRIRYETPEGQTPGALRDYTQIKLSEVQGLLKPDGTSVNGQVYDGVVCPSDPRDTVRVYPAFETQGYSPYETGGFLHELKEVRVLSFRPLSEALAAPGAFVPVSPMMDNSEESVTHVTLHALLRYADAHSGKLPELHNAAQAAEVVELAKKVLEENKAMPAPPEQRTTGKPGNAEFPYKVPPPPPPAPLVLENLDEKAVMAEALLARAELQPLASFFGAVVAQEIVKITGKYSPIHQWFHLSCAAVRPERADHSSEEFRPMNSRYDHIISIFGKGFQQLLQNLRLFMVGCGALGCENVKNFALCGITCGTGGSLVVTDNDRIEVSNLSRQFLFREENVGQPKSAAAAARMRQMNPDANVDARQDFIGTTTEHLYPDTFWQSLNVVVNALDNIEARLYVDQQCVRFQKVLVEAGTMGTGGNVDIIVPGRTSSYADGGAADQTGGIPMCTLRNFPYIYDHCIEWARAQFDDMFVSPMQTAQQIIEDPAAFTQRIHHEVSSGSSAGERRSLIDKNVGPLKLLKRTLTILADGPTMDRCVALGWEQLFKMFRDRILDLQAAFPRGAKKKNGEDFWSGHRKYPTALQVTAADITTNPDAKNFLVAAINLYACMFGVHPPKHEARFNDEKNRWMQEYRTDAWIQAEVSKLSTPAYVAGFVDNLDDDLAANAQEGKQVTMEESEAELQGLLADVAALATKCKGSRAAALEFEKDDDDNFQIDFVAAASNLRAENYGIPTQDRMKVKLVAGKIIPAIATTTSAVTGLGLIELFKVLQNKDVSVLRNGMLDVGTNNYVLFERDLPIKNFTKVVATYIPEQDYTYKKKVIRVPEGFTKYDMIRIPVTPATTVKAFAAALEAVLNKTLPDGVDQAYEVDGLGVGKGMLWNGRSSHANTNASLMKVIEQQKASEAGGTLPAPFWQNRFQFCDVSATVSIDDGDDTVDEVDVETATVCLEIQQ
The assay is described as follows: Leishmania donovani Ubiquitin Activating Enzyme (LdE1). The settings on record: 30 µM. In kind it is functional.

Assay [3] concerns the target AMP-activated protein kinase, AMPK (Homo sapiens) (UniProt P54646+O43741+P54619+Q9UGJ0+Q9Y478+Q13131+Q9UGI9). The assay is described as follows: AMP-dependent Kinase enzyme assay. An in vitro enzyme assay that detects ADP turnover that is directly proportional to AMPK activity. This uses naive AMPK that is activated during the assay with MK-8722. Particulars: 30 µM. In kind it is functional.

The target in assay [4] is Sialic acid-binding Ig-like lectin 9 (Homo sapiens) (UniProt Q9Y336). As to the kind of experiment: Hs-Siglec9 ALPHAscreen SOP 20170721. Particulars: 10 µM.
Sialic acid-binding Ig-like lectin 9 (Homo sapiens), sequence (Q9Y336 whole entry): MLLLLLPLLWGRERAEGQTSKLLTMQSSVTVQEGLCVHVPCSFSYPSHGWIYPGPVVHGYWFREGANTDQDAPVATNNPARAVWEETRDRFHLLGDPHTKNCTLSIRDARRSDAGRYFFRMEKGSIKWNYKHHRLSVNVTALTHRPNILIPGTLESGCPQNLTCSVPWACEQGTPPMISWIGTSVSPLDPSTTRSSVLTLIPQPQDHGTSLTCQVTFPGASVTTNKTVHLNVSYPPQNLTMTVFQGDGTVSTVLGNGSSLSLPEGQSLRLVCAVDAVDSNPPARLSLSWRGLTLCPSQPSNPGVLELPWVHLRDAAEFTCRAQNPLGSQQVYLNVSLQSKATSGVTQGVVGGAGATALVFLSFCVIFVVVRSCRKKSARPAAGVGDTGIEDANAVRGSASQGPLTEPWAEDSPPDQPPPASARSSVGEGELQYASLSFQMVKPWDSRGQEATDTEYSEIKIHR
For a further assay, the system named is Trypanosoma cruzi. The assay is described as follows: Trypanosoma cruzi phosphomannomutase and mannose-1-phosphate guanylyltransferase assay. In kind it is functional. Particulars: 10 µM.
For assay [5], the target named is T2, Arginase-2, mitochondrial (Homo sapiens) (UniProt P78540).
T2 sequence (whole entry): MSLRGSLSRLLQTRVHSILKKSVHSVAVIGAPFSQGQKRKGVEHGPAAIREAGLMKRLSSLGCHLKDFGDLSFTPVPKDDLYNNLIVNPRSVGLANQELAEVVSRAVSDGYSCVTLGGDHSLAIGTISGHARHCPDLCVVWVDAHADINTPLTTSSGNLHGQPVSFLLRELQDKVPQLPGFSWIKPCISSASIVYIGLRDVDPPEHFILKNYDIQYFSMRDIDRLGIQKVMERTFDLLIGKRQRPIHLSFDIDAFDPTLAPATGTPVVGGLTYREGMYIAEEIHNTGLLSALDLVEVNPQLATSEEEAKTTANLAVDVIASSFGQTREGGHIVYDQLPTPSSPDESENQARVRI
The assay is described as follows: in vitro enzyme assay to detect the production of urea directly proportional to the activity of Arginase II. Also: in the data most compounds retested in dose-response had high values. In kind it is functional. The settings on record: 33.3 µM.

For assay [6], the target named is T3, Proteasome subunit beta (Trypanosoma cruzi) (UniProt O96673).
T3 sequence (whole entry): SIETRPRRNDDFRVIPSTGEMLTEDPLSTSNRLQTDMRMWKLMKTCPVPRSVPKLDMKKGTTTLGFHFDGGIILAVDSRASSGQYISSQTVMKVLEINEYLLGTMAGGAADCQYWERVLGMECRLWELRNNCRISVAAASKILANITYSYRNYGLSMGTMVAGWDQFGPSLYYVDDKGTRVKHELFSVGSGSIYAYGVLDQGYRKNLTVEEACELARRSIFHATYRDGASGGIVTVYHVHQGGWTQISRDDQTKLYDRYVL
The assay is described as follows: Trypanosoma cruzi proteasome chymotrypsin-like activity (TcProtChymo) assay. Also: in the data most compounds retested in dose-response had high values. Particulars: 9.37 µM. In kind it is functional.

The species entered for a further assay is Homo sapiens. The assay is described as follows: To identify inhibition of the IFN signalling (Jak-Stat) pathway via expression of an eGFP reporter gene under the control of an IFN-stimulated response element (ISRE) containing MxA promoter. In kind it is functional. Particulars: 30 µM.
Assay [7] concerns the target T4, Tyrosyl-tRNA synthetase, putative (Trypanosoma cruzi (strain CL Brener)) (UniProt Q4DSP6).
T4 sequence (whole entry): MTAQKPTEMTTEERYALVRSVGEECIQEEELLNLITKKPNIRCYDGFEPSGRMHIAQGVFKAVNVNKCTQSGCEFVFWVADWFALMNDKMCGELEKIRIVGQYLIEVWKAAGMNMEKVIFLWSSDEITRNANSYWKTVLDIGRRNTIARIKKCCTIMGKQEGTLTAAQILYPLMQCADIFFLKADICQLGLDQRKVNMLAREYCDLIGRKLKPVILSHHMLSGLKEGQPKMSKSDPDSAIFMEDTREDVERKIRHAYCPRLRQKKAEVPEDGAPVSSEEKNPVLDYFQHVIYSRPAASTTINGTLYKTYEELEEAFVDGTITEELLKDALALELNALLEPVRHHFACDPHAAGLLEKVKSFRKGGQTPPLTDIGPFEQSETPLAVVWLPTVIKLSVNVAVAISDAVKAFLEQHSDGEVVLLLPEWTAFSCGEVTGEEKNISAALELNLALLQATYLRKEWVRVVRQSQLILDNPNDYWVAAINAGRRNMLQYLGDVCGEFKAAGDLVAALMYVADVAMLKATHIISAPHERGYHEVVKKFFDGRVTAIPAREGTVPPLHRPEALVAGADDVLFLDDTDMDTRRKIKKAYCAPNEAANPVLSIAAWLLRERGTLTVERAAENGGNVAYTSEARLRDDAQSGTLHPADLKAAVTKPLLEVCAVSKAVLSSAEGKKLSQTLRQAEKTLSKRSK
The assay is described as follows: Trypanosoma cruzi tyrosyl tRNA synthetase (TcYRS) _High Tyrosine SOP. Also: in the data most compounds retested in dose-response had high values. It counts as functional. The settings on record: 30 µM.

Assay [8] concerns the target T4, Tyrosyl-tRNA synthetase, putative (Trypanosoma cruzi (strain CL Brener)). The assay is described as follows: Trypanosoma cruzi tyrosyl tRNA synthetase (TcYRS) SOP. In kind it is functional. Particulars: 30 µM.
For assay [9], the target named is Chromo domain-containing protein 1 (Saccharomyces cerevisiae (strain ATCC 204508 / S288c) (Baker's yeast)) (UniProt P32657). As to the kind of experiment: ScCHD-1 Enzyme Inhibition Assay. Also: in the data most compounds retested in dose-response had high values. In kind it is functional. The settings on record: 30 µM.
Chromo domain-containing protein 1 (Saccharomyces cerevisiae (strain ATCC 204508 / S288c) (Baker's yeast)), sequence (P32657 whole entry, the tested form may be a part): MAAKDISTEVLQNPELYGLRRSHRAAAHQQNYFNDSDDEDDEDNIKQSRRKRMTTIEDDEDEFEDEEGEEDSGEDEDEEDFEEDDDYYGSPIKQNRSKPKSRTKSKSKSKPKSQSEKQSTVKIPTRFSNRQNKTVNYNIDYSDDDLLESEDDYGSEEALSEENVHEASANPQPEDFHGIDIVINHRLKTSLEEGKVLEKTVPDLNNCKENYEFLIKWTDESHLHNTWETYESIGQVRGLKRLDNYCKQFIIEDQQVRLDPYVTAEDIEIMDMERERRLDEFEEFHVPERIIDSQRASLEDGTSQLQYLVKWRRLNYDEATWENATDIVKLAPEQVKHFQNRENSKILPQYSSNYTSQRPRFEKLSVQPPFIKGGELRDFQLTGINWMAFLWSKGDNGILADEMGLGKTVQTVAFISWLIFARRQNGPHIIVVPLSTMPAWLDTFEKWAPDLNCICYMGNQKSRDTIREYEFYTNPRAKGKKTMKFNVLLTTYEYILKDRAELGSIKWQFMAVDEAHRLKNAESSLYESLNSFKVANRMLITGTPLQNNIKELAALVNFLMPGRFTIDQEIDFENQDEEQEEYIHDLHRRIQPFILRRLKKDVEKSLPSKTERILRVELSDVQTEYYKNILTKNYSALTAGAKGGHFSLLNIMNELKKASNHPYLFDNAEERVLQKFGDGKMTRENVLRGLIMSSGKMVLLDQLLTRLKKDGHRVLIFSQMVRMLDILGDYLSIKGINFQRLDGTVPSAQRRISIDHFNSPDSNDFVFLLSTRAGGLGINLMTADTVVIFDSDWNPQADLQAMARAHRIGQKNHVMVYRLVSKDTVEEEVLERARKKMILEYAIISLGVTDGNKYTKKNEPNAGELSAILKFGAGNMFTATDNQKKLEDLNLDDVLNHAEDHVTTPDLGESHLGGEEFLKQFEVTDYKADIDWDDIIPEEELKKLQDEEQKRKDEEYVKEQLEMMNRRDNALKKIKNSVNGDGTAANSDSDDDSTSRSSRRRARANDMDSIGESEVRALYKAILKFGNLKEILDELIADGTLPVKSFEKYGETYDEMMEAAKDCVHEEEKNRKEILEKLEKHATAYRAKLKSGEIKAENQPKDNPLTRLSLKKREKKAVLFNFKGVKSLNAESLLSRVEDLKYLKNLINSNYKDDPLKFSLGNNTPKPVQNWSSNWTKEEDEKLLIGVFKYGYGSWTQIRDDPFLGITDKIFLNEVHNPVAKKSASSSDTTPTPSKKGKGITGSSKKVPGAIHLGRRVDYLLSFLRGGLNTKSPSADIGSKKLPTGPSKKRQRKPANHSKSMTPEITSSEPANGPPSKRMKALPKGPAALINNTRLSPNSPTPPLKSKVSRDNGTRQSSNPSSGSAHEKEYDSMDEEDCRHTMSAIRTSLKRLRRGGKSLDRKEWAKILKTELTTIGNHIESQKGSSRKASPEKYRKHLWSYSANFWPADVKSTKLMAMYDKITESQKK

Protein translocase subunit SecA (Escherichia coli (strain K12)), sequence (P10408 whole entry): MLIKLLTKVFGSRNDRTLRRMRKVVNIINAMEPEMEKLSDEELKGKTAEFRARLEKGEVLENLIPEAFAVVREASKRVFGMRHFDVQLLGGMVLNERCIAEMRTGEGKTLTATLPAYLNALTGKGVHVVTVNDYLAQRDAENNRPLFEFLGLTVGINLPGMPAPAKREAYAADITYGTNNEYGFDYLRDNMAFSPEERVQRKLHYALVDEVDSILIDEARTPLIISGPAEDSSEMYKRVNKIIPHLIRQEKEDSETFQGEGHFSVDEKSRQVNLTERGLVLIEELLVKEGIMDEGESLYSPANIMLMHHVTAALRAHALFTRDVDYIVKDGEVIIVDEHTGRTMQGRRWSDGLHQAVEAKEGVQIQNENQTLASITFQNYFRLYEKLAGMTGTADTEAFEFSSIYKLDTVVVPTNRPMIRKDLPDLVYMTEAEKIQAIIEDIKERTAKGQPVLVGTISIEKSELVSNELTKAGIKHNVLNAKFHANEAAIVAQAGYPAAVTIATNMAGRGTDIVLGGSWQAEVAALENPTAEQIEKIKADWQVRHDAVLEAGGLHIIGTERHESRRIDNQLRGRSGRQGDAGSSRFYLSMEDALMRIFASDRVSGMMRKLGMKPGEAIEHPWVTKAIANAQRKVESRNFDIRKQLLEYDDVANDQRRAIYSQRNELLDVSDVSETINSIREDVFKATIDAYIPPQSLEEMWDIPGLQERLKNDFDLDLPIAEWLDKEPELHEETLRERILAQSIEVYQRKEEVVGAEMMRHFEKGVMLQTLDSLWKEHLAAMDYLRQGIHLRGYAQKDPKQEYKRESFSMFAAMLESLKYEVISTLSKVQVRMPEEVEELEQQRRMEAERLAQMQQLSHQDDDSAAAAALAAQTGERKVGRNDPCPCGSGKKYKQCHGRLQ

Turning to `Cc1nc(C)c2c(n1)CCN(C(=O)CC1CC1)CC2`, the Percent Effect in [1] was 3.82%; in assay [2] it was 10.8%; in assay [3], 4.71%; in assay [4], -10.8%; in the assay on Trypanosoma cruzi, -5.57%; in assay [5] it was 2.87%. In addition, the Percent Effect was 21.2% in [6]; 10.2% in the assay filed under Homo sapiens; 3.24% in assay [7]; 12.8% in [8]; -3.91% in assay [9].
On to `CCNC(=O)c1nnc2ccc(N3CCOCC3)cc2n1`, for which the Percent Effect in assay [1] is -7.02%; in assay [2], -1.33%; in assay [3], 58.5%; in assay [4], 3.63%; with Trypanosoma cruzi, -6.09%; in assay [5], -3.7%. The Percent Effect in [6] was 7.95%; in the assay listed under Homo sapiens it was 19.8%; in [7], 7.41%; in [8], 7.69%; in assay [9] it was -13.2%.
As for `COCCCNC(=O)NCc1ccc(C)cc1`, the Percent Effect in assay [1] was -4.5%; in [2] it was 6.33%; in assay [3], -3.62%; in assay [4], -1.57%; in the assay on Trypanosoma cruzi, -0.308%; in [5], -4.52%. For the same compound, the Percent Effect in assay [6] is 13.2%; in the assay filed under Homo sapiens it was 1.42%; in assay [7] it was 5.21%; in assay [8] it was 17.7%; in [9], -28.6%.
As to `CC(C)c1nc2c(n1C)CCN(Cc1nc(-c3ccsc3)no1)C2`, the Percent Effect was -1.67% in [1]; -24.3% in [2]; -9.21% in assay [3]; 0.639% in assay [4]; 7.71% in the assay on Trypanosoma cruzi; -1.29% in assay [5]. Moreover, the Percent Effect was 10.1% in assay [6]; 1.59% in the assay filed under Homo sapiens; 9.9% in assay [7]; 25.6% in [8]; -0.805% in [9].
With `Fc1ccc(CN2CCC(c3n[nH]c4nccnc34)CC2)cc1F`, the Percent Effect in [1] is -3.35%; in assay [2], 9.46%; in assay [3], 4.38%; in assay [4] it was -4.91%; with Trypanosoma cruzi, 0.593%; in [5] it was -1.16%. Besides, the Percent Effect in assay [6] is 19.8%; in the assay filed under Homo sapiens it was 7.61%; in [7], 1.07%; in [8] it was 6.49%; in assay [9] it was -18.1%.
Regarding `O=C(CCOc1cccc(F)c1)N1CCCC(n2cncn2)C1` (stereo not given), the Percent Effect is -2.79% in assay [1]; 1.27% in assay [2]; 7.42% in [3]; 3.23% in [4]; -1.95% in the assay on Trypanosoma cruzi; 4.95% in assay [5]. For the same compound, the Percent Effect was 6% in assay [6]; 2.52% in the assay listed under Homo sapiens; 2.08% in assay [7]; 7.59% in assay [8]; -10.2% in assay [9].
For `Cc1cccc(CN2C(=O)CC[C@@H]3[C@H]2CCN3Cc2ccc(C)s2)n1`, the Percent Effect is -2.54% in assay [1]; 2.67% in assay [2]; 9.98% in [3]; 2.33% in assay [4]; -1.57% in the assay with Trypanosoma cruzi; 0.233% in [5]. Moreover, the Percent Effect is 9.43% in assay [6]; 6.8% in the assay filed under Homo sapiens; -1.06% in assay [7]; -3.85% in [8]; 2.14% in assay [9].
Regarding `COc1ccc(CNC(=O)N(Cc2ccc(F)cc2F)C2CC2)cn1`, the Percent Effect is -6.72% in assay [1]; 15.2% in [2]; -2.76% in assay [3]; 9.29% in assay [4]; 5.95% in the assay on Trypanosoma cruzi; -0.76% in assay [5]. The Percent Effect in assay [6] is 0.737%; in the assay filed under Homo sapiens, 8.63%; in assay [7], 3.45%; in assay [8] it was 21.5%; in assay [9], -7.42%.
As to `Cc1cnc(CNc2c(F)cccc2-n2cccn2)o1`, the Percent Effect in [1] is 3.66%; in assay [2] it was 12.5%; in assay [3], -4.76%; in assay [4], 5.6%; in the assay with Trypanosoma cruzi, -8.46%; in [5], 2.65%. Besides, the Percent Effect in assay [6] amounted to 13.7%; in the assay listed under Homo sapiens it was 5.49%; in assay [7], 4.21%; in [8], 5.13%; in [9], 101%.
As to `CN1CCN(Cc2ccccc2CNC(=O)c2ccc(Br)cc2)CC1`, the Percent Effect is -4.93% in [1]; 8.11% in assay [2]; -2.99% in assay [3]; 8.77% in [4]; 0.0978% with Trypanosoma cruzi; 1.24% in [5]. Further, the Percent Effect in [6] is 5.92%; in the assay filed under Homo sapiens, -4.85%; in assay [7], 3.23%; in assay [8], 16.1%; in assay [9], -1.46%.
